According to PMC7862700, “An all-to-all approach to the identification of sequence-specific readers for epigenetic DNA modifications on cytosine”:

Tests used:
Test in all cases: DAPPL (digital affinity profiling via proximity ligation, sequencing); 10 mM Tris-HCl pH 7.5, 50 mM NaCl, 1 mM DTT, 4% glycerol, room temperature, 30 min; GST-TFs on glutathione beads, 16-mer random dsDNA library, 0.1% formaldehyde crosslink after washing; high values mean tight binding
Conditions in all cases: protein: recombinant; tags: N-terminal GST; dsDNA, one strand shown
FLI1 = molecular target: T1, FLI1 (Homo sapiens, UniProt Q01543 1-452)
T1 sequence: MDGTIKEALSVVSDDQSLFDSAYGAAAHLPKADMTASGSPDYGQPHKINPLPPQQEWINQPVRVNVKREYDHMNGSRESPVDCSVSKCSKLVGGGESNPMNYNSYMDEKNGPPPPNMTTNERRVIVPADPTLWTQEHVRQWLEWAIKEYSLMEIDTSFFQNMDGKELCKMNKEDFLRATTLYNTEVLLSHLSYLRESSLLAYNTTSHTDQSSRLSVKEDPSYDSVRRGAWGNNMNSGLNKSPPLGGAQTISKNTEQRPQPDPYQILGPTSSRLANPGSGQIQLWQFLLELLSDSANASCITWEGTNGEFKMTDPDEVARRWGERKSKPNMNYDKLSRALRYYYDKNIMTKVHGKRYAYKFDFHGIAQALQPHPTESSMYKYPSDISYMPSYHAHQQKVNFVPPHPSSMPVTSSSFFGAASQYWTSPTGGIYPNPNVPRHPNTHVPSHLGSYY
How it was run: (§1)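 Pools were built from human transcription factors expressed in yeast as GST fusions, captured on glutathione beads and DNA-barcoded, along with a tag-only sample. Incubation with 200 nmole of a 16-mer random double-stranded DNA library lasted 30 min at room temperature in Tris/NaCl/DTT/glycerol buffer, and was followed by washing, 0.1% formaldehyde crosslinking, proximity ligation, PCR amplification and Illumina NextSeq500 sequencing. Binding signal is the quotient of each hexamer's read frequency for a factor and its frequency for the tag-only sample.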

ELK1 = molecular target: T2, ELK1 (Homo sapiens, UniProt P19419 1-428)
T2 sequence: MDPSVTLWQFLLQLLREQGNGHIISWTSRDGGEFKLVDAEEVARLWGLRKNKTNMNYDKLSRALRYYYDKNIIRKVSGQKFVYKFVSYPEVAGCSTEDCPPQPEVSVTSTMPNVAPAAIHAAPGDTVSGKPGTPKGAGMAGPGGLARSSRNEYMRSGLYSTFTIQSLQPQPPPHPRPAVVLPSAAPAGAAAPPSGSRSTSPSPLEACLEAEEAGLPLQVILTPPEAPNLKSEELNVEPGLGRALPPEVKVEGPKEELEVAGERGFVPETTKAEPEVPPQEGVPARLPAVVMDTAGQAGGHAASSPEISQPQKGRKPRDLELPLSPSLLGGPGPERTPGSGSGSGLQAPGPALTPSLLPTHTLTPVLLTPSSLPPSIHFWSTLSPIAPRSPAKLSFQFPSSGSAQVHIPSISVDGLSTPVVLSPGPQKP
How it was run: as §1

GABPA = molecular target: T3, GABPA (Homo sapiens, UniProt Q06546 1-454)
T3 sequence: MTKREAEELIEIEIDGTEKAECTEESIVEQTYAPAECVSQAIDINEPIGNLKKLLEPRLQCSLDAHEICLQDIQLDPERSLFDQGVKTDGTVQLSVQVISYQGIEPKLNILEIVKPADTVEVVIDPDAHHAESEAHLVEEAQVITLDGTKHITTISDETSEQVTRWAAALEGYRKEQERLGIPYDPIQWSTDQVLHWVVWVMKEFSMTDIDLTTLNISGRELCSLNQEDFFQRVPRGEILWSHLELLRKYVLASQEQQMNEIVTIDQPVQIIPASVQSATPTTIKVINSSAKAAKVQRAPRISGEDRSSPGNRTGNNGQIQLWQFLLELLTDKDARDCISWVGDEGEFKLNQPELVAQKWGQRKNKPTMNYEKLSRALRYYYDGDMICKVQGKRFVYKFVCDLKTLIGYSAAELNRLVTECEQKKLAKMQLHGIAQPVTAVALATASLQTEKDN
How it was run: as §1

ERG = molecular target: T4, ERG (Homo sapiens, UniProt P11308 1-479)
T4 sequence: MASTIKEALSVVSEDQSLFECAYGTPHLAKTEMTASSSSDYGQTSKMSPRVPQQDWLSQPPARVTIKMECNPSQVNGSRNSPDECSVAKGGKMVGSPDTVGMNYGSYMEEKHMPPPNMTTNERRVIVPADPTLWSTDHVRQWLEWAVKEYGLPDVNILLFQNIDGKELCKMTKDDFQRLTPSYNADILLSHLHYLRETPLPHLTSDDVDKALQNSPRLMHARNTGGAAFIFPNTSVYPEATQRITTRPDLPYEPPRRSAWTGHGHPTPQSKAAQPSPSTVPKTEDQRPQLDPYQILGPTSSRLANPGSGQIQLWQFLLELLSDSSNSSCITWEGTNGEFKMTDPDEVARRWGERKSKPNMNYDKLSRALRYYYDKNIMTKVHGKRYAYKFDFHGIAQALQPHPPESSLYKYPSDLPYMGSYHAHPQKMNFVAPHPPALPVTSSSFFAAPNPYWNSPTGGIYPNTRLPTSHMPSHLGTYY
How it was run: as §1

ELF1 = ELF1 (Homo sapiens, UniProt P32519 1-619)
How it was run: as §1

EHF = molecular target: T5, EHF (Homo sapiens, UniProt Q9NZC4 1-300)
T5 sequence: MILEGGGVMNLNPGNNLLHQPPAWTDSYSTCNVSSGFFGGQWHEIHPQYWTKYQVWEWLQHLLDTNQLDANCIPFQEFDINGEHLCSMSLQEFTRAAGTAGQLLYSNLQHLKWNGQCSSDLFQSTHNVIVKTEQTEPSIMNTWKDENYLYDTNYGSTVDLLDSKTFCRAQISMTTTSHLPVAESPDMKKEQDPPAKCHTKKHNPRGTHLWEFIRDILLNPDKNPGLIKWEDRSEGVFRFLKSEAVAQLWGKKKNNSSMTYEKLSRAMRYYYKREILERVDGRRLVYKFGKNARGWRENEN
How it was run: as §1

SPI1 = SPI1 (Homo sapiens, UniProt P17947 1-270)
How it was run: as §1

SPIB = SPIB (Homo sapiens, UniProt Q01892 1-262)
How it was run: as §1

Sequence of ELF1 (P32519 whole entry): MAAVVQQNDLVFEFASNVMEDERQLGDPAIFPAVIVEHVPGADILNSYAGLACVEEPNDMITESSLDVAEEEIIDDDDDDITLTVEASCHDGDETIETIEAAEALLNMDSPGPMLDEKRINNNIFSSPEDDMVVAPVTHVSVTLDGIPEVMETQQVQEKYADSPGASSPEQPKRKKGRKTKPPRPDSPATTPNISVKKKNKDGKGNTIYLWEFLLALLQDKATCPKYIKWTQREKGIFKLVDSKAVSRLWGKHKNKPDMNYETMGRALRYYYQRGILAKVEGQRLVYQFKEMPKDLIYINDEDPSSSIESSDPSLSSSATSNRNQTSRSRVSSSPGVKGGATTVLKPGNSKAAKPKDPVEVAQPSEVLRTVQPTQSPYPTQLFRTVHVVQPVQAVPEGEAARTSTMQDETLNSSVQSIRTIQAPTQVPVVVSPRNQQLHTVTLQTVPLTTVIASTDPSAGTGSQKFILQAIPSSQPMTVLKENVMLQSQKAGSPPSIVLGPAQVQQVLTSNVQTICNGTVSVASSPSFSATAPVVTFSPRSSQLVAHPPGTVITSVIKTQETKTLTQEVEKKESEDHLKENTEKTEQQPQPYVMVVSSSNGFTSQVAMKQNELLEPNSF
Sequence of SPIB (Q01892 whole entry): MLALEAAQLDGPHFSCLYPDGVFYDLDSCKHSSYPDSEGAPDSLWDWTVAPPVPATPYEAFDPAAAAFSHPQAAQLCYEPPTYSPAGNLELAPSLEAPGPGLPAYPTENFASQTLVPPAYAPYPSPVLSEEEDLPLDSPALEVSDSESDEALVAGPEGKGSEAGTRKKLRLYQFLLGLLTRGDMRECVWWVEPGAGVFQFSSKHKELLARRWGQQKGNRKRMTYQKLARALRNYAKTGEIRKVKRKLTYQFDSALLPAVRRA

| Sequence | binding signal (FLI1) | binding signal (ELK1) | binding signal (GABPA) | binding signal (ERG) | binding signal (ELF1) | binding signal (EHF) | binding signal (SPI1) | binding signal (SPIB) |
| --- | --- | --- | --- | --- | --- | --- | --- | --- |
| TTAGCG | 1.05 fold enrichment (6-mer frequency, TF over GST control) | 1.04 fold enrichment (6-mer frequency, TF over GST control) | 1.03 fold enrichment (6-mer frequency, TF over GST control) | 1.05 fold enrichment (6-mer frequency, TF over GST control) | 1.09 fold enrichment (6-mer frequency, TF over GST control) | 1.06 fold enrichment (6-mer frequency, TF over GST control) | 1 fold enrichment (6-mer frequency, TF over GST control) | 1.13 fold enrichment (6-mer frequency, TF over GST control) |
| TCTGTG | 1.17 fold enrichment (6-mer frequency, TF over GST control) | 1.14 fold enrichment (6-mer frequency, TF over GST control) | 1.18 fold enrichment (6-mer frequency, TF over GST control) | 1.07 fold enrichment (6-mer frequency, TF over GST control) | 1.12 fold enrichment (6-mer frequency, TF over GST control) | 1.13 fold enrichment (6-mer frequency, TF over GST control) | 1.14 fold enrichment (6-mer frequency, TF over GST control) | 1.14 fold enrichment (6-mer frequency, TF over GST control) |
| TCGATG | 1.04 fold enrichment (6-mer frequency, TF over GST control) | 1.14 fold enrichment (6-mer frequency, TF over GST control) | 1.12 fold enrichment (6-mer frequency, TF over GST control) | 1.06 fold enrichment (6-mer frequency, TF over GST control) | 1.11 fold enrichment (6-mer frequency, TF over GST control) | 1.09 fold enrichment (6-mer frequency, TF over GST control) | 1.17 fold enrichment (6-mer frequency, TF over GST control) | 1.06 fold enrichment (6-mer frequency, TF over GST control) |
| TTGAGG | 1.23 fold enrichment (6-mer frequency, TF over GST control) | 1.09 fold enrichment (6-mer frequency, TF over GST control) | 1.16 fold enrichment (6-mer frequency, TF over GST control) | 1.06 fold enrichment (6-mer frequency, TF over GST control) | 1.08 fold enrichment (6-mer frequency, TF over GST control) | 1.11 fold enrichment (6-mer frequency, TF over GST control) | 1.27 fold enrichment (6-mer frequency, TF over GST control) |  |
| TATTCG | 1.11 fold enrichment (6-mer frequency, TF over GST control) | 1.11 fold enrichment (6-mer frequency, TF over GST control) | 1.2 fold enrichment (6-mer frequency, TF over GST control) | 1.14 fold enrichment (6-mer frequency, TF over GST control) | 1.14 fold enrichment (6-mer frequency, TF over GST control) | 1.11 fold enrichment (6-mer frequency, TF over GST control) | 1.18 fold enrichment (6-mer frequency, TF over GST control) | 1.16 fold enrichment (6-mer frequency, TF over GST control) |
| GATTTG | 1.24 fold enrichment (6-mer frequency, TF over GST control) | 1.16 fold enrichment (6-mer frequency, TF over GST control) | 1.22 fold enrichment (6-mer frequency, TF over GST control) | 1.11 fold enrichment (6-mer frequency, TF over GST control) | 1.12 fold enrichment (6-mer frequency, TF over GST control) | 1.11 fold enrichment (6-mer frequency, TF over GST control) | 1.08 fold enrichment (6-mer frequency, TF over GST control) | 1.12 fold enrichment (6-mer frequency, TF over GST control) |
| ACTCGC | 1.19 fold enrichment (6-mer frequency, TF over GST control) | 1.14 fold enrichment (6-mer frequency, TF over GST control) | 1.18 fold enrichment (6-mer frequency, TF over GST control) | 1.09 fold enrichment (6-mer frequency, TF over GST control) | 1.13 fold enrichment (6-mer frequency, TF over GST control) | 1.11 fold enrichment (6-mer frequency, TF over GST control) | 1.15 fold enrichment (6-mer frequency, TF over GST control) | 1.12 fold enrichment (6-mer frequency, TF over GST control) |
| TGCGCA | 1.17 fold enrichment (6-mer frequency, TF over GST control) | 1.07 fold enrichment (6-mer frequency, TF over GST control) | 1.07 fold enrichment (6-mer frequency, TF over GST control) | 1.07 fold enrichment (6-mer frequency, TF over GST control) | 1.14 fold enrichment (6-mer frequency, TF over GST control) | 1.16 fold enrichment (6-mer frequency, TF over GST control) | 1.08 fold enrichment (6-mer frequency, TF over GST control) | 1.02 fold enrichment (6-mer frequency, TF over GST control) |
